The results in this text go back to the supplement of paper PMC4709259.

The structures appear in SMILES notation. Where a name gives a salt, the structure may show the parent alone. ± gives the standard deviation.

Experiment [1] concerns Jurkat. The experiment is described as follows: mean cell size (FSC-A) relative to DMSO control (fraction of control); higher = larger cells. The settings on record: 48 h. Summed up: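 Jurkat cells at 600 cells/µl were incubated for 1 h and then treated for 48h with the Enzo Screen-Well FDA Approved Drug Library v2.0 at 25µM, with DMSO at 0.9% (v/v) final. Compounds that reduced counts below 20% of controls were retested in 10-fold dilutions down to 25nM. Cell count and mean cell size, taken as forward scatter area, were measured by flow cytometry relative to solvent-only controls. Each plate carried 6-12 controls, and values are means of 3 biological replicates.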

Experiment [2] concerns Jurkat. The experiment is described as follows: cell count relative to DMSO control (fraction of control); higher = more cells (less growth inhibition). The settings on record: 48 h.

In turn, `CCN(CC)C(=S)SSC(=S)N(CC)CC` [Disulfiram] (concentration: 25 µM) displayed a mean cell size in experiment [1] of 0.959 ± 0.051. In experiment [2], this compound gave a cell count of 0.559 ± 0.15.

Take `COc1cc(CNC(=O)CCCC/C=C/C(C)C)ccc1O` [Capsaicin] (concentration: 25 µM): the mean cell size in experiment [1] was 0.903 ± 0.021. The compound also gave a cell count in experiment [2] of 0.901 ± 0.08.

The compound `CC[C@@H]([C@H](C)O)n1ncn(-c2ccc(N3CCN(c4ccc(OC[C@@H]5CO[C@@](Cn6cncn6)(c6ccc(F)cc6F)C5)cc4)CC3)cc2)c1=O` [Posaconazole] (concentration: 25 µM) displayed a mean cell size in experiment [1] of 1.02 ± 0.032. The compound further displayed a cell count in experiment [2] of 1.016 ± 0.0028.

In experiment [1], `Cc1cc(NS(=O)(=O)c2ccc(N)cc2)no1` [Sulfamethoxazole] (concentration: 25 µM) showed a mean cell size of 0.962 ± 0.036. This compound came in with a cell count in experiment [2] of 0.809 ± 0.063.

In experiment [1], `Nc1nc2c(ncn2COCCO)c(=O)[nH]1` [Acyclovir (Acycloguanosine) Zovirax] (concentration: 25 µM) displayed a mean cell size of 0.977 ± 0.028. This compound displayed a cell count in experiment [2] of 0.842 ± 0.022.

`CO/N=C(\C(=O)N[C@@H]1C(=O)N2C(C(=O)OCOC(=O)C(C)(C)C)=C(/C=C\c3scnc3C)CS[C@H]12)c1csc(N)n1` [Cefditoren Pivoxil] (concentration: 25 µM): in experiment [1], the mean cell size was determined as 0.9999 ± 0.0094. The compound also displayed a cell count in experiment [2] of 0.77 ± 0.14.

For `OC(CCN1CCCCC1)(c1ccccc1)C1CCCCC1` (stereo not drawn) [Trihexyphenidyl·HCl] (concentration: 25 µM), in experiment [1], the mean cell size turned out to be 1.04 ± 0.031. Moreover, the cell count in experiment [2] was 1.05 ± 0.066.

Compound `CCCC(=O)Nc1ccc(OCC(O)CNC(C)C)c(C(C)=O)c1` (stereo not drawn) [Acebutolol·HCl] (concentration: 25 µM) yielded a mean cell size in experiment [1] of 1.04 ± 0.041. In experiment [2], the cell count was determined as 0.798 ± 0.17.

In turn, `Cc1ccc(C)c(OCCCC(C)(C)C(=O)O)c1` [Gemfibrozil] (concentration: 25 µM) had a mean cell size in experiment [1] of 0.956 ± 0.026. Moreover, in experiment [2], the cell count came out at 0.91 ± 0.048.

`O=P(O)(O)C(O)(Cc1cccnc1)P(=O)(O)O` [Risredonic Acid] (concentration: 25 µM) showed a mean cell size in experiment [1] of 0.964 ± 0.048. The compound also showed a cell count in experiment [2] of 0.428 ± 0.091.

Compound `Cc1cn([C@H]2C=C[C@@H](CO)O2)c(=O)[nH]c1=O` [Stavudine] (concentration: 25 µM) displayed a mean cell size in experiment [1] of 1.04 ± 0.06. The cell count in experiment [2] turned out to be 0.764 ± 0.071.

`COc1cccc2c1C(=O)c1c(O)c3c(c(O)c1C2=O)C[C@@](O)(C(C)=O)C[C@@H]3O[C@H]1C[C@H](N)[C@H](O)[C@H](C)O1` [Daunorubicin·HCl] (concentration: 25 nM) registered a mean cell size in experiment [1] of 1.04 ± 0.037. The compound also gave a cell count in experiment [2] of 0.711 ± 0.11.

`CN(Cc1ccc(C(C)(C)C)cc1)Cc1cccc2ccccc12` [Butenafine·HCl] (concentration: 25 µM) came in with a mean cell size in experiment [1] of 0.97 ± 0.031. The same compound displayed a cell count in experiment [2] of 0.793 ± 0.076.

Compound `Cc1cccc(CN2CCN(C(c3ccccc3)c3ccc(Cl)cc3)CC2)c1` (stereo not drawn) [Meclizine Dihydrochloride] (concentration: 25 µM) registered a mean cell size in experiment [1] of 0.965 ± 0.024. In experiment [2], this compound showed a cell count of 0.703 ± 0.088.

`Nc1ccc(S(N)(=O)=O)cc1` [Sulfanilamide] (concentration: 25 µM) showed a mean cell size in experiment [1] of 0.925 ± 0.018. Further, in experiment [2], the cell count stood at 0.546 ± 0.18.

For the compound `O=C1c2cccc3c2[C@H](CCC3)CN1[C@@H]1CN2CCC1CC2` [Palonosetron·HCl] (concentration: 25 µM), in experiment [1], the mean cell size worked out at 1.07 ± 0.033. The cell count in experiment [2] stood at 0.721 ± 0.022.

For the compound `Clc1ccc(CSC(Cn2ccnc2)c2ccc(Cl)cc2Cl)cc1` (stereo not drawn) [Sulconazole Nitrate] (concentration: 25 µM), the mean cell size in experiment [1] was found to be 0.953 ± 0.023. For the same compound, in experiment [2], the cell count stood at 0.923 ± 0.11.

`NNCCc1ccccc1` [Phenelzine Sulfate] (concentration: 25 µM): the mean cell size in experiment [1] was 0.942 ± 0.015. Also, the cell count in experiment [2] was 0.882 ± 0.12.

Compound `CCC1(c2ccccc2)C(=O)NCNC1=O` [Primidone] (concentration: 25 µM) gave a mean cell size in experiment [1] of 1 ± 0.021. In experiment [2], this compound had a cell count of 0.618 ± 0.18.

The compound `COc1cc2nc(N(C)CCCNC(=O)C3CCCO3)nc(N)c2cc1OC` (stereo not drawn) [Alfuzosin] (concentration: 25 µM) registered a mean cell size in experiment [1] of 0.952 ± 0.029. For the same compound, in experiment [2], the cell count turned out to be 0.41 ± 0.14.

In turn, `N[C@@H](Cc1cc(I)c(Oc2cc(I)c(O)c(I)c2)c(I)c1)C(=O)O` [Levothyroxine·Na] (concentration: 25 µM) gave a mean cell size in experiment [1] of 1.02 ± 0.059. The compound further returned a cell count in experiment [2] of 0.808 ± 0.087.

As to `N[C@@H](Cc1cc(I)c(Oc2ccc(O)c(I)c2)c(I)c1)C(=O)O` [Liothyronine·Na] (concentration: 25 µM), the mean cell size in experiment [1] turned out to be 0.966 ± 0.02. The compound further had a cell count in experiment [2] of 0.648 ± 0.15.

Consider `CC[C@H]1OC(=O)[C@H](C)[C@@H](O[C@H]2C[C@@](C)(OC)[C@@H](O)[C@H](C)O2)[C@H](C)[C@@H](O[C@@H]2O[C@H](C)C[C@H](N(C)C)[C@H]2O)[C@](C)(O)C[C@@H](C)C(=O)[C@H](C)[C@@H](O)[C@]1(C)O` [Erythromycin] (concentration: 25 µM), for which the mean cell size in experiment [1] is 0.97 ± 0.038. In experiment [2], this compound returned a cell count of 0.871 ± 0.061.

In the case of `N=C(N)c1ccc(OCCCCCOc2ccc(C(=N)N)cc2)cc1` [Pentamidine Isethionate] (concentration: 25 µM), the mean cell size in experiment [1] was found to be 0.878 ± 0.021. In experiment [2], this compound had a cell count of 0.601 ± 0.055.
